Laboratory results reported in PubChem BioAssay (Tox21).
“And” between values parts separate entries of the source, which are not always exact repeats. Identical values can stand only once. Results filed as inconclusive are left out. Entries that show only a call come without a potency. More than one record can exist for a structure, and the calls need not agree. The source made the active and inactive calls. The call rests on the fitted dose curve; in most records, active means well fitted curve in the direction sought with a large enough effect in the repeat runs; inconclusive means weak or mixed curves; inactive means no such curve, though single readings can be large; an effect the other way counts as inactive or inconclusive.

Legend:
[1] = A CellTox Green Cytotoxicity Assay to monitor cytotoxicity in HEK293 cells - 40 hour (AID 1224871); further: nearly all actives have a fitted effect of over 45% in size; further: potency means the concentration at half of the fitted maximal effect
How it was run: (§1)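 HEK293 cells, 600/well, were preincubated 5 hours and then exposed to compounds at 37 C for up to 40 hours. A cell-impermeant cyanine dye staining dead-cell DNA was read by fluorescence at 0, 8, 16, 24, 32 and 40 h time points.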

[2] = qHTS RealTime-Glo MT Cell Viability Assay in HEK293 cells - 16 hour (AID 1224872); further: nearly all actives have a fitted effect of over 50% in size; further: potency means the concentration at half of the fitted maximal effect
How it was run: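 Reads taken at 0, 8, 16, 24, 32 and 40 h from the same wells. HEK293 cells (600/well) carried RealTime-Glo reagents from seeding, with compound added after a 5 h settle at 37 C.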

[3] = qHTS RealTime-Glo MT Cell Viability Assay in HepG2 cells - 8 hour (AID 1224873); further: nearly all actives have a fitted effect of over 55% in size; further: potency means the concentration at half of the fitted maximal effect
How it was run: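 HepG2 cells (600/well) mixed with RealTime-Glo MT reagent, settled 5 h at 37 C/5% CO2 before compound addition. Nonlytic NanoLuc luminescence from viable-cell prosubstrate reduction read repeatedly during 40 h treatment at 37 C.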

[4] = qHTS RealTime-Glo MT Cell Viability Assay in HEK293 cells - 40 hour (AID 1224874); settings: RealTime-Glo luminescence; max response: stronger effect = lower value; further: nearly all actives have a fitted effect of over 50% in size; further: potency means the concentration at half of the fitted maximal effect
How it was run: (§2)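 600 cells/well were plated with the nonlytic NanoLuc/prosubstrate reagent, pre-incubated 5 h, then given 23 nL of compound in DMSO. Incubation at 37 C for 40 h, with luminescence from viable-cell-reduced substrate read repeatedly from 0 h.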

[5] = A CellTox Green Cytotoxicity Assay to monitor cytotoxicity in HEK293 cells - 24 hour (AID 1224875); further: nearly all actives have a fitted effect of over 45% in size; further: potency means the concentration at half of the fitted maximal effect
How it was run: as §1

[6] = A CellTox Green Cytotoxicity Assay to monitor cytotoxicity in HepG2 cells - 16 hour (AID 1224876); further: nearly all actives have a fitted effect of over 45% in size; further: potency means the concentration at half of the fitted maximal effect
How it was run: (§3)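 HepG2 cells, 600/well, preincubated 5 h with CellTox Green dye, then exposed to Tox21 compounds in DMSO at 37 C for up to 40 h. Dead-cell DNA fluorescence read at the indicated time point.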

[7] = qHTS RealTime-Glo MT Cell Viability Assay in HepG2 cells - 32 hour (AID 1224877); further: nearly all actives have a fitted effect of over 55% in size; further: potency means the concentration at half of the fitted maximal effect
How it was run: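 HepG2 suspension premixed with RealTime-Glo reagents is plated at 600 cells per well and left 5 h at 37 C/5% CO2. Compounds in DMSO then go in, and bioluminescence reflecting viable cell number is recorded over 40 h.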

[8] = A CellTox Green Cytotoxicity Assay to monitor cytotoxicity in HepG2 cells - 24 hour (AID 1224878); further: nearly all actives have a fitted effect of over 45% in size; further: potency means the concentration at half of the fitted maximal effect
How it was run: as §3

[9] = A CellTox Green Cytotoxicity Assay to monitor cytotoxicity in HepG2 cells - 40 hour (AID 1224879); further: nearly all actives have a fitted effect of over 40% in size; further: potency means the concentration at half of the fitted maximal effect
How it was run: as §3

[10] = qHTS RealTime-Glo MT Cell Viability Assay in HEK293 cells - 0 hour (AID 1224880)
How it was run: as §2

Compound | Potency [1] | Potency [2] | Potency [3] | max response [4] | Potency [5] | Potency [6] | Potency [7] | Potency [8] | Potency [9] | Potency [4] | Potency [10]
CC1CC(=O)O1 (stereo unspecified) | inactive | inactive | inactive | 4.47% (inactive) and -6.16% (inactive) | inactive | inactive | inactive | inactive | inactive |  | 
Cl | inactive | inactive | inactive | 0.872% (inactive) and 8.14% (inactive) | inactive | inactive | inactive | inactive | inactive |  | 
CC1(C)C(C(=O)OC(C#N)c2cccc(Oc3ccccc3)c2)C1(C)C (stereo unspecified) | inactive | inactive | inactive | -25.9% (inactive) | inactive | inactive | inactive | inactive | inactive | 22 µM (active) | 
Clc1ccccc1-c1nnc(-c2ccccc2Cl)nn1 | inactive | inactive | inactive | -1.79% (inactive) and -6.1% (inactive) | inactive | inactive | inactive | inactive | inactive |  | 
CC(C)(C#N)N=NC(C)(C)C#N | inactive | inactive | inactive | 5.82% (inactive) and -2% (inactive) | inactive | inactive | inactive | inactive | inactive |  | 
NN=C(N)N | inactive | inactive | inactive | -2.73% (inactive) and -1.15% (inactive) | inactive | inactive | inactive | inactive | inactive |  | 
CC(C)(O)C#N | inactive | inactive | inactive | 1.12% (inactive) and 7.67% (inactive) | inactive | inactive | inactive | inactive | inactive |  | 
O=NN1CCOCC1 | inactive | inactive and 3.47 µM (active) | inactive | -0.852% (inactive) | inactive | inactive | inactive | inactive | inactive | 1.95 µM (active) | inactive
COP(=S)(OC)Oc1ccc(Sc2ccc(OP(=S)(OC)OC)cc2)cc1 | inactive | inactive | inactive | 5.12% (inactive) | inactive | inactive | inactive | inactive | inactive |  | 
CCC(=O)Nc1ccc(Cl)c(Cl)c1 | inactive | 44.5 µM (active) | inactive |  | inactive | inactive | inactive | inactive | inactive | 22.3 µM (active) and 43.6 µM (active) | 
C[C@]12CC[C@H]3[C@@H](CCC4=CC(=O)CC[C@@H]43)[C@@H]1CC[C@@H]2O | inactive | inactive | inactive | -22.5% (inactive) | inactive | inactive | inactive | inactive | inactive |  | 
Nc1ncn[nH]1 | inactive | inactive | inactive | -0.91% (inactive) and 1.15% (inactive) | inactive | inactive | inactive | inactive | inactive |  | 
CC(C)(c1ccccc1)c1ccc(O)c(C(C)(C)c2ccccc2)c1 | 24.3 µM (active) and 43.6 µM (active) | 21.7 µM (active) and 43.6 µM (active) | 48.5 µM (active) and 38.9 µM (active) |  | 43.2 µM (active) and 49 µM (active) | 48.5 µM (active) and 43.6 µM (active) | 49 µM (active) | 48.5 µM (active) and 43.6 µM (active) | 54.4 µM (active) and 43.6 µM (active) | 17.2 µM (active) and 43.6 µM (active) | 
c1ccc(C2CO2)cc1 (stereo unspecified) | inactive | inactive | inactive | -2.54% (inactive) and -3.91% (inactive) | inactive | inactive | inactive | inactive | inactive |  | 
CCOP(=O)(O)OCC (tested in a mixture with another compound) | inactive and 24.3 µM (active) | inactive and 24.3 µM (active) | inactive | 4.04% (inactive) |  | inactive and 43.3 µM (active) | inactive and 48.6 µM (active) | inactive and 43.3 µM (active) | inactive and 34.4 µM (active) | 2.43 µM (active) | inactive
C=CC(Cl)CCl (stereo unspecified) | inactive | inactive | inactive | 19.1% (inactive) and 0.374% (inactive) | inactive | inactive | inactive | inactive | inactive |  | 
Nc1ccc2ccccc2c1 | inactive | inactive | inactive | 5% (inactive) | inactive | inactive | inactive | inactive | inactive |  | 
COc1ccc(O)c(C(C)(C)C)c1 | inactive | inactive | inactive | -6.92% (inactive) and 11.9% (inactive) | inactive | inactive | inactive |  |  |  | 

Compound | Potency [1] | Potency [2] | Potency [3] | max response [4] | Potency [5] | Potency [6] | Potency [7] | Potency [8] | Potency [9] | Potency [4] | Potency [10]
C=C(C)C#N | inactive | inactive and 21.9 µM (active) | inactive | 3.27% (inactive) | inactive | inactive | inactive | inactive | inactive | 5.49 µM (active) | inactive
CS(=O)(=O)NC(=O)c1cc(Oc2ccc(C(F)(F)F)cc2Cl)ccc1[N+](=O)[O-] | inactive | inactive | inactive | 9.57% (inactive) and 9.32% (inactive) | inactive | inactive | inactive | inactive | inactive |  | 
ClC(Cl)(Cl)c1ccccc1 | inactive | inactive | inactive | 8.54% (inactive) and -1.53% (inactive) | inactive | inactive | inactive | inactive | inactive |  | 
CC(C)COC(=O)c1ccccc1C(=O)OCC(C)C | inactive | inactive | inactive | 8.51% (inactive) and 5.74% (inactive) | inactive | inactive | inactive | inactive | inactive |  | 
Nc1ccc([N+](=O)[O-])cc1N | inactive | inactive | inactive | 0.0622% (inactive) and -18.5% (inactive) | inactive | inactive | inactive | inactive | inactive |  | 
CCC1(c2ccc(N)cc2)CCC(=O)NC1=O (stereo unspecified) | inactive | inactive | inactive | 6.38% (inactive) | inactive | inactive | inactive | inactive | inactive |  | 
Oc1ccc(Cl)cc1Cl | inactive | inactive | inactive | 3.11% (inactive) | inactive | inactive | inactive | inactive | inactive |  | 
CCC/C=N/O | inactive | inactive | inactive | -8.66% (inactive) and 0.163% (inactive) | inactive | inactive | inactive | inactive | inactive |  | inactive
S=c1[nH]c2ccccc2[nH]1 | inactive | inactive | inactive | 4.47% (inactive) and 4.64% (inactive) | inactive | inactive and 21.9 µM (active) | inactive | inactive and 21.9 µM (active) | inactive and 21.9 µM (active) |  | 
COP(=O)(NC(C)=O)SC (stereo unspecified) | inactive | inactive | inactive | 1.36% (inactive) and 10.1% (inactive) | inactive | inactive | inactive | inactive | inactive |  | 
Cc1ccc(N=CN(C)C=Nc2ccc(C)cc2C)c(C)c1 | inactive | 43.8 µM (active) and 38.9 µM (active) and inactive | inactive | -1.79% (inactive) | inactive | inactive | inactive | 43.6 µM (active) and inactive | 43.6 µM (active) and inactive | 43.8 µM (active) and 43.6 µM (active) | inactive
O=C(O)CF | inactive | inactive | inactive | 2.85% (inactive) and 14% (inactive) | inactive | inactive | inactive | inactive and 19.5 µM (active) | inactive and 19.5 µM (active) |  | 
CCNc1nc(Cl)nc(NC(C)(C)C#N)n1 | inactive | inactive | inactive | -8.64% (inactive) and -8.88% (inactive) | inactive | inactive | inactive | inactive | inactive |  | 
CC(C)=CC1C(C(=O)OCc2cccc(Oc3ccccc3)c2)C1(C)C (stereo unspecified) | inactive | inactive | inactive | -1.31% (inactive) and -6.07% (inactive) | inactive | inactive | inactive | inactive | inactive |  | 
O=[N+]([O-])c1ccc(Cl)c([N+](=O)[O-])c1 | 14 µM (active) and 19.5 µM (active) | 11.1 µM (active) and 12.3 µM (active) | 24.9 µM (active) and 15.5 µM (active) |  | 39.5 µM (active) | 39.5 µM (active) and 54.9 µM (active) | 35.2 µM (active) and 17.4 µM (active) | 35.2 µM (active) and 49 µM (active) | 39.5 µM (active) and 24.5 µM (active) | 9.92 µM (active) and 12.3 µM (active) | 
CC(C)(c1ccc(OCC2CO2)cc1)c1ccc(OCC2CO2)cc1 (stereo unspecified) | inactive | inactive | inactive | -0.153% (inactive) | inactive | inactive | inactive | inactive | inactive |  | 
[CH3][Sn]([Cl])([Cl])[Cl] | inactive | inactive | inactive | 17% (inactive) and 3.42% (inactive) | inactive | inactive | inactive | inactive | inactive |  | 
c1ccc2c(c1)Nc1ccccc1S2 | inactive | 6.92 µM (active) and 12 µM (active) | inactive |  | inactive | inactive | inactive | inactive | inactive | 14.3 µM (active) and 13.4 µM (active) | 
